TDP1 cell CPT – growth inhibition of DT40 Tdp1-/-;hTDP1 cells with camptothecin (screen for TDP1 inhibitors); chicken DT40 Tdp1-/-;hTDP1 cells + 20 nM CPT, ATP luminescence, 48 h; Potency, µM (top dose mostly 46.2 µM), most hits filed as inhibitors; 12% of 420,000 active; AID 686979; note: nearly all actives have a fitted effect of over 55% in size
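Chicken DT40 Tdp1-/- cells complemented with human TDP1, 400 cells/well, exposed to compounds plus 20 nM camptothecin for at least 48 h at 37 C; viability read as ATP content by CellTiter-Glo luminescence.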
KB-3-1 tox – kills parental KB-3-1 adenocarcinoma cells. KB-3-1 viability, CellTiter-Glo ATP luminescence, 72 h. 1.4% of 400,000 active. Potency, µM (highest dose often 46.1 µM), usual class: cytotoxic. AID 1347075; note: nearly all actives have a fitted effect of over 60% in size
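KB-3-1 cells, DMEM (no phenol red) + 10% FBS; compound by pin transfer, 72 h, 37 °C. Readout: CellTiter-Glo luminescence after 10 min. Data normalized, curve-fitted.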
HT1080NT lethal – kills 2HG-producing HT-1080-NT fibrosarcoma cells | HT-1080-NT fibrosarcoma viability, CellTiter-Glo ATP luminescence, 48 h | Potency, µM (titrated, usually from 46.1 µM), most hits filed as cytotoxic | 1.6% of 360,000 active | AID 686970;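 note: NT is the 2HG producing partner of a matched IDH1 knockdown line; nearly all actives have a fitted effect of over 55% in size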
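Toxicity toward the 2HG-producing NT line was scored as %Activity, normalised to DMSO and no-cell wells, from CellTiter-Glo luminescence after 48 hours' treatment.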
DT40 TDP1 no CPT – qHTS for Inhibitors of human tyrosyl-DNA phosphodiesterase 1 (TDP1): qHTS in cells in absence of CPT | 15% of 420,000 active | Potency, µM (titrated, usually from 46.2 µM), most hits filed as inhibitors | DT40 Tdp1-/- hTDP1 cells, no CPT, ATP luminescence, 48 h; note: nearly all actives have a fitted effect of over 55% in size
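Growth of hTDP1-complemented DT40 Tdp1-knockout cells is measured by ATP luminescence after at least 48 hr compound exposure at 37 °C, with DMSO substituting for the 20 nM CPT used in the parallel screen.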
HT1080 IDH1KD tx – kills HT-1080 cells with IDH1 knockdown | 2% of 360,000 active | Potency, µM (titrated, usually from 46.1 µM), actives largely listed as cytotoxic | AID 686971 | HT-1080 IDH1 knockdown viability, ATP luminescence, 48 h
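After a 2 h attachment period, IDH1KD HT-1080 cells took pin-transferred compound for 48 h at 37 °C; ATP-based luminescence after 10 min room-temperature reagent incubation reported viability.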
KB-V1 cytotox – KB-V1 MDR subline cytotoxicity | KB-V1 MDR cells viability, CellTiter-Glo, 72 h | Potency, µM (series often up to 46.1 µM), actives largely listed as cytotoxic | 3.4% of 400,000 active; note: nearly all actives have a fitted effect of over 60% in size
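Cytotoxicity via CellTiter-Glo luminescence after 72 h compound exposure at 37 degrees C. Cells: drug-selected KB-V1 line, DMEM phenol-red free plus 10% FBS. Compounds tested at multiple concentrations; normalized data fitted to concentration-effect curves.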
A number is an active result; – = inactive; ? = inconclusive; · = no result shown; ! = a repeat was not active; [ ] = another dose, or the depositor's remark. This is a sample that favours compounds with a hit; in the whole collection about 19% have one here. Calls come from the whole dose curve; as a rule, active = well fitted curve in the direction sought with a large enough effect; inconclusive = small, poorly fitted or top-dose-only effect, or another doubt; inactive = no such curve, though single readings can be large; an effect the other way counts as inactive or inconclusive.

SMILES	TDP1 cell CPT	KB-3-1 tox	HT1080NT lethal	DT40 TDP1 no CPT	HT1080 IDH1KD tx	KB-V1 cytotox
O=S(=O)(c1cccc(-c2nnc(SCc3ccc(Cl)cc3)o2)c1)N1CCCCC1	8.2µM	–	–	23µM	–	–
CCOc1ccc(N=C2NC(=O)S/C2=C\c2ccc(N(C)C)cc2)cc1	–	–	–	?	–	20.6µM
Cc1cccc(NC(=O)C2CCN(C(=O)[C@@H]3Cc4ccccc4CN3)CC2)c1	–	–	–	–	–	–
CC1(C)CC(=O)C2=C(C1)c1c(ccc3ccccc13)NC2c1cc([N+](=O)[O-])cc([N+](=O)[O-])c1O (configuration not stated)	?	–	–	?	?	–
Cc1ccccc1COC(=O)c1ccc(-c2nnn(Cc3ccccc3F)n2)cc1	–	–	·	–	·	–
O=C(O)CC1(CC(=O)Nc2ccc3sccc3c2)CCCCC1	–	–	–	–	–	–
CCc1ccccc1NC(=S)N1CCN(c2ccccc2F)CC1	–	–	–	?	–	–
Cc1ccc(NC(=O)c2nc[nH]c2C(=O)NCCN(CCNC(=O)c2[nH]cnc2C(=O)Nc2ccc(C)cc2)CCNC(=O)c2[nH]cnc2C(=O)Nc2ccc(C)cc2)cc1	?	?	–	16µM	–	?
O=C(CSc1nc(-c2ccc(F)cc2)[nH]c1-c1ccccc1)Nc1ccccc1	18µM	–	·	12µM	·	–
CCc1ccc(-c2ccc3nnc(SCC(=O)Nc4cccc(C(C)=O)c4)n3n2)cc1	–	·	·	?	·	·
COc1ccc(C)cc1/C=C/C(=O)N1CCN(S(=O)(=O)c2cccs2)CC1	21µM	–	–	?	–	–
C=CCNc1nc2cc(-c3cccc(Cl)c3)sc2c(=O)n1C	13µM	–	?	16µM	?	?
Cc1ccc(C)c(NC2=C(Cl)C(=O)OC2OC(=O)c2ccco2)c1 (configuration not stated)	23.1µM	–	?	23.1µM	?	–
O=C(CSc1nnc2ccccn12)NNC(=O)c1cccc(Cl)c1	–	–	–	–	–	–
OCl	–	·	·	–	·	·
CC(C)Cn1c(N)c(C(=O)COC(=O)c2ccc([N+](=O)[O-])o2)c(=O)n(C)c1=O	?	–	–	?	–	–
COc1ccc(OC)c(NC(=O)c2cc3c(=O)n4ccccc4nc3n2C)c1	–	–	–	–	–	–
Cc1c(C=O)c2cc(OCc3ccccc3)ccc2n1C	–	–	–	–	–	?
O=C1c2ccccc2C(Nc2ccc3c(c2)OCCO3)N1Cc1ccccc1 (configuration not stated)	29.1µM	–	–	16.4µM	–	–
Cc1ccccc1C(=O)N(C)[C@H]1C[C@H]2c3[nH]c4ccccc4c3CCN2C[C@H]1[C@H](C)O	?	–	–	?	–	–
COc1cccc(C(CNc2ccc(S(=O)(=O)N3CCN(C)CC3)cc2[N+](=O)[O-])N(C)C)c1 (configuration not stated)	23.1µM	–	–	?	–	?
COc1ccc(NS(=O)(=O)c2cc(-c3cnc(C4CC4)o3)ccc2C)cc1	6.5µM	13µM	?	4.6µM	21µM	?
O=C(CC(c1ccccc1)c1ccccc1)Nc1ccncc1	?	–	–	?	–	?
O=S(=O)(NCCc1csc2nc(-c3ccc(Cl)cc3)nn12)c1cccs1	18µM	·	·	15µM	·	·
Cc1cccc(OCC(=O)N(Cc2cccc(Cl)c2)Cc2ccco2)c1C	6.5µM	·	·	–	·	·
SMILES	TDP1 cell CPT	KB-3-1 tox	HT1080NT lethal	DT40 TDP1 no CPT	HT1080 IDH1KD tx	KB-V1 cytotox
COc1ccc(C(=O)Nc2nnc(S(=O)(=O)N3CCCc4ccccc43)s2)cc1	–	–	·	–	·	–
COc1ccc(CCNC(=O)C(=O)NCCC2CCCCN2S(=O)(=O)c2ccccc2)cc1 (configuration not stated)	23.1µM	–	–	23.1µM	–	?
O=c1[nH][nH]c2c1[C@H](c1ccc(Cl)cc1)O[C@H](C1CCCC1)C2	?	?	–	?	–	–
O=C(NN=Cc1ccc2c(c1)CCC2)c1ccccc1[N+](=O)[O-]	23.1µM	?	–	18.4µM	–	–
CC1=NN(c2ccccc2)C(=O)/C1=C\c1cn(CCC#N)nc1-c1ccc(Cl)cc1	?	–	–	?	–	–
CCc1nnc(NC(=O)c2ccc(S(=O)(=O)N3CCCCCC3)cc2)s1	–	–	?	–	–	–
Cc1ccc(CN2CCN(C3CCCC3)C(CCO)C2)s1 (configuration not stated)	–	–	–	–	–	–
Cc1cc2oc(C(=O)N(Cc3ccc(N(C)C)cc3)CC3CCCO3)c(C)c2cc1Cl (configuration not stated)	?	·	·	18µM	·	·
COc1ccc(C(=O)N2CCN(C(=O)C3CCCO3)CC2)cc1[N+](=O)[O-] (configuration not stated)	–	–	–	–	–	?
S=c1[nH]ncn1/N=C/c1ccccc1	?	–	–	23.1µM	–[9.24 µM]	–
O=C(CSc1nc2ccc([N+](=O)[O-])cc2[nH]1)NC1CCCCC1	?	?	?	26µM	?	–
COc1ccc(OC)c(CCNC(=O)CN2C(=O)COc3ccc(S(=O)(=O)N4CCC(C)CC4)cc32)c1	·	–	·	·	·	?
C=CCC(CC=C)(CNC(=O)C(=O)Nc1cc(C)ccc1OC)c1ccc(OC)c(OC)c1	8.2µM	–	·	16µM	·	–
COC(=O)c1cc2oc(C)cc2n1CC(=O)Nc1ccc(OC)c(OC)c1	–	–	·	–	·	–
